# Records with an inconclusive call do not appear. Unmarked numbers belong to inactive results. Active and inactive are the calls of the source. Unless noted, calls follow the shape of the dose curve; as a rule, active = well fitted curve in the direction sought with a large enough effect; inconclusive = small, poorly fitted or top-dose-only effect, or another doubt; inactive = no such curve, though single readings can be large; an effect the other way counts as inactive or inconclusive.
# Key:
# [1] = Confirmatory qHTS for small molecule stabilizers of the endoplasmic reticulum resident proteome: Secreted ER Calcium Modulated Protein (SERCaMP) assay (AID 1508628); settings: SERCaMP secreted luciferase ER calcium/proteostasis reporter; series mostly up to 76.3 µM;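 also: SH-SY5Y cells given compound 16 h then thapsigargin 100 nM for 4 h; % is scaled to controls: 0 for no effect and ±100 for the full control effect; nearly all actives have a fitted effect of over 40% in size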
# Outline: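 GLuc-SERCaMP-expressing SH-SY5Y cells, pretreated 16 h with compound, are challenged with thapsigargin to empty ER calcium stores; after 4 h, coelenterazine is added directly to the medium and luminescence is imaged.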
# [2] = Cell Viability qHTS for small molecule stabilizers of the endoplasmic reticulum resident proteome (AID 1508629); settings: cell viability counter-screen, 100 nM thapsigargin for final 4 h;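 also: human SH-SY5Y neuroblastoma cells carrying the GLuc-SERCaMP reporter; compound exposure about 46 h in total before the viability read; % is scaled to controls: 0 for no effect and ±100 for the full control effect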
# [3] = Confirmatory qHTS to identify inhibitors of SARS-CoV-2 cell entry (AID 1645844; calls by dose curve; also: potency is read from the fitted curve at half-maximal effect; nearly all actives have a fitted effect of over 45% in size); settings: SARS-CoV-2 pseudotyped particle cell entry, luciferase; series mostly up to 57.2 µM
# Outline: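 HEK293-ACE2, overnight seeding; cpd 1 h, 37C/5% CO2; + SARS-CoV-2-S MLV PP (Wuhan-Hu-1, ΔC19); 48 h; Bright-Glo luminescence. Data normalised to S PP and bald PP wells.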
# [4] = VSVG counterscreen qHTS to identify inhibitors of SARS-CoV-2 cell entry (AID 1645847; calls by dose curve; also: potency is read from the fitted curve at half-maximal effect; nearly all actives have a fitted effect of over 65% in size); settings: VSV-G pseudotyped particle entry, luciferase; series mostly up to 57.2 µM
# Outline: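 HEK293-ACE2 cells (Expi293F, human ACE2) pretreated 1 h with compound, then infected with MLV-based VSV-G pseudotyped particles for 48 h at 37 C; luciferase luminescence normalized to VSV-G PP and bald PP wells.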
# [5] = NCATS anti-infectives library activity on HEK293 viability as a counter-qHTS vs the C. elegans viability qHTS (AID 1745854); settings: HEK293 viability counter-screen; series mostly up to 41.8 µM; also: % is scaled to controls: 0 for no effect and ±100 for the full control effect
# Outline: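 CellTiter-Glo luminescence, read on a CCD imager, scored viability of HEK293 cells after 24 hr compound exposure at 37C. Library tested in several concentrations, 1:5 steps, up to 41.7 uM; digitonin served as control.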
SMILES,Potency [1],max response [2] [%],Potency [3],Potency [4],Potency [5]
C[C@H]1CCC/C=C/C2C[C@H](O)C[C@H]2[C@H](O)/C=C/C(=O)O1 (stereo not given in full),inactive,21.4,857 nM (active),857 nM (active),
CN1Cc2c(ccc3c2OCO3)[C@@H]2[C@H]1c1cc3c(cc1C[C@@H]2O)OCO3,,,,,inactive

# — PubChem BioAssay (NCATS)
